In PubChem BioAssay (EPA / NIEHS):
Activity calls are given as the source filed them. How the source made its calls: active means hit-call score of the fitted dose curve at least 0.9, where 1 is the maximum; inactive means score below 0.9.

read-out: adenosine kinase (ADK) gene, ADK (gene 132); experiment: LTEA_HepaRG_ADK: Life Technologies and Expression Analysis (LTEA) Assay for adenosine kinase (ADK) gene using HepaRG (AID 2283471); settings: mRNA level, 48 h; actives raise or lower the signal
Method: LTEA_HepaRG is a cell based, multiplexed-readout assay that uses HepaRG, a human liver cell line, with measurements taken at 48 hours after chemical dosing on a 96-well plate.LTEA_HepaRG_ADK is one of 102 assay component(s) measured in the LTEA HepaRG cell culture assay. It is a marker of Steatosis.Data from the assay component LTEA_HepaRG_ADK was analyzed into 1 endpoint. This assay endpoint, LTEA_HepaRG_ADK, was analyzed with bidirectional fitting relative to DMSO as the negative control and baseline of activity. Using a type of inducible reporter, measures of mRNA induction for gain or loss-of-signal activity can be used to understand regulation of transcription factor activity. To generalize the intended target to other relatable targets, this assay endpoint is annotated to the kinase intended target family, where the subfamily is steatosis.
A total of 1060 chemcials from the ToxCast library were tested in eight-point concentration-response experiments. Cell culture and cytotoxicity assays were conducted at Thermo Fisher Scientific's Custom Services facility (Madison, WI). A single lot of human HepaRG cells (Thermo Fisher Scientific, Frederick, MD) was used for the cell culture experiments. 96-well format collagen type I coated plates of human HepaRG cells were prepared using established methods. Briefly, cryopreserved HepaRG cells were thawed, plated at a density of approximately 100,000 cells/well in HepaRG Thaw, Plate, and General Purpose media (HPRG770, Thermo Fisher Scientific), and incubated for 48 hours. 0.5% DMSO was selected as vehicle control to balance the requisite need of DMSO in HepaRG cultures to maintain differentiation (for example, baseline metabolism, proportions of hepatocytes vs. cholangiocytes), while enabling further hepatic receptor pathway activation (for example, PXR and CAR) in response to chemical exposure. 48 hours after plating, the culture medium was replaced with HepaRG Serum-Free Incudtion Media. Cells were exposed to each test chemical in duplicate and maintained in CO2 incubators for another 48 hours. Chemical plates were thawed to room temperature and 200x concentrations of treatment groups were prepared. 8-point conentration-reponse curves were made with the highest exposure at 100 uM, followed by half-log dilutions, all in 0.5% DMSO. Each test plate contained variouse controls, induction positive controls (1mM phenobarbital), cytotoxicity positive controls ([…] aflatoxin B1), vehicle controls (0.5% DMSO), and total lysis controls (0.5% DMSO). Cell morphology images were taken using an Essen IncuCyte FLR automated microscope, with six 96-well plates imaged in about 24 minutes. Images were captured and exported and JPEG files. Spent culture media was transfered to black-well plates for the LDH assay, and remaining media was sorted at -80 C for later use. Cells were treated with RLT buffer and frozen until shipped for gene expression analysis. Total RNA was isolated from the cell suspension in 75 uL of Buffer RLT (Qiagen, Germantown, MD 20874) by Quintiles/Expression Analysis (Durham, NC) using a custom isolation procedure. Total RNA from each plate well was transferred to a preamplification plate. Fluidigm's 96.96 Dynamic ArrayTM (Fluidigm, Amsterdam, the Netherlands) technology was used for gene expression analyses by quantitative reverse transcription polymerase chain reaction (qRT-PCR, performed by Quintiles/Expression Analysis, Durham, NC)89. Standard TaqManTM Assays (Applied Biosystems/ThermoFisher Scientific, Foster City, CA) were used to assess the expression of 93 genes selected based on their selectivity and sensitivity to important hepatic receptors known to be modulated by environmental chemicals; importance in human hepatocyte functionality; and hepatotoxicity. […]

SMILES	outcome	AC50
c1ccc(N=Nc2ccccc2)cc1	inactive	–
CCNS(=O)(=O)C(F)(F)C(F)(F)C(F)(F)C(F)(F)C(F)(F)C(F)(F)C(F)(F)C(F)(F)F	inactive	–
Cc1cccc(N)c1N	inactive	–
CCC[CH2][Sn]([Cl])([CH2]CCC)[CH2]CCC	inactive	–
OCCCBr	inactive	–
Nc1ccc(Cc2ccc(N)cc2)cc1	inactive	–
CC(C)(C)OOC(=O)c1ccccc1	inactive	–
CN(C)C(=O)Nc1ccc(Cl)cc1	inactive	–
CCCCCOC(=O)c1ccccc1C(=O)OCCCCC	inactive	–
Nc1ccc(Oc2ccc(N)cc2)cc1	inactive	–
C=CCc1ccc2c(c1)OCO2	inactive	–
O=[N+]([O-])c1ccc(Oc2ccc(Cl)cc2Cl)cc1	inactive	–
ClCCOCCCl	inactive	–
C[N+](C)(C)CC1CO1 (stereo not given)	inactive	–
Clc1ccc(Cl)c(Cl)c1	inactive	–
COP(=S)(OC)SCN1C(=O)c2ccccc2C1=O	inactive	–
Cc1ccc(N)cc1	inactive	–
OCCOCCO	inactive	–
CN(C)c1ccc(C(=O)c2ccc(N(C)C)cc2)cc1	inactive	–
O=C(N[C@H](c1ccccc1)[C@@H]1CN2CCC1CC2)c1c(Cl)ccc(C(F)(F)F)c1Cl	–	58 µM (active)

SMILES	outcome	AC50
Clc1ccccc1Cl	inactive	–
Nc1ccc(Cl)cc1N	inactive	–
O=C(Oc1ccc(Br)cc1)N1CCN2CCC1CC2	inactive	–
O=C1CCCO1	–	50 µM (active)
Nc1ccc([N+](=O)[O-])cc1	inactive	–
CCN(CC)CCO	inactive	–
[As]#[In]	inactive	–
Clc1ccc(C(c2ccc(Cl)cc2)C(Cl)(Cl)Cl)cc1	inactive	–
O=P(OCCCl)(OCCCl)OCCCl	inactive	–
CCCCOC(=O)c1ccccc1C(=O)OCc1ccccc1	inactive	–
Brc1ccc(Oc2ccccc2)cc1	inactive	–
Nc1cc(Cl)cc(C(=O)O)c1Cl	inactive	–
Cc1cc(N=Nc2ccccc2C)ccc1N	–	4.93 µM (active)
ClC1=C(Cl)C2(Cl)C3C(Cl)C=CC3C1(Cl)C2(Cl)Cl (stereo not given)	inactive	–
ClC1=C(Cl)[C@]2(Cl)[C@H]3[C@H]([C@@H]4C=C[C@H]3C4)[C@@]1(Cl)C2(Cl)Cl	inactive	–
CC(C)N(Cc1ccccc1)C(=O)C(C)(C)C	inactive	–
Nc1ccc(N=Nc2ccccc2)cc1	–	10.7 µM (active)
N#CC(Br)Br	inactive	–
Cc1ccc([N+](=O)[O-])cc1	inactive	–
C1=Cc2cccc3cccc1c23	inactive	–
